From PubChem BioAssay (NCATS)
Inconclusive results are not listed. Values without a mark were called inactive. Activity calls are given as the source filed them. Calls follow the shape of the dose curve; as a rule, active = well fitted inhibition curve with a large enough effect; inconclusive = small, poorly fitted or top-dose-only effect; inactive = flat fitted curve, though single readings scatter.

Test: P-glycoprotein substrates identified in KB-8-5-11 adenocarcinoma cell line, qHTS therapeutic library screen (AID 1346987); also: nearly all actives have a fitted effect of over 65% in size
Conditions: KB-8-5-11 (P-gp overexpressing) viability, CellTiter-Glo, 72 h; series mostly up to 44.5 µM; activity change, negative = cytotoxicity: at the top concentration
Text: The ATP-binding cassette transporters P-glycoprotein (P-gp) is known to limit brain penetration of many chemotherapy drugs. […] As such, we developed a high-throughput screen (HTS) to identify substrates of P-gp from a series of chemical libraries including the National Center for Advancing Translational Sciences Pharmaceutical Collection NPC, 2,816 compounds), testing a total of 10,804 compounds, most of which have known mechanisms of action. We used the CellTiter-Glo viability assay to test library compounds against the parental KB-3-1 human cervical adenocarcinoma cell line and the colchicine-selected sub-line KB-8-5-11 that over-expresses P-gp. KB-8-5-11 cells were also tested in the presence of a P-gp inhibitor (tariquidar) to assess reversability of transporter-mediated resistance. Of the tested compounds, a total of 90 P-gp substrates were identified including 55 newly identified P-gp substrates. Substrates were confirmed using an orthogonal killing assay against HEK-293 cells transfected with P-gp. As exemplars, we confirmed that […] (cyclin-dependent kinase inhibitor); AT9283, (Janus kinase 2/3 inhibitor); ispinesib (kinesin spindle protein inhibitor); gedatolisib (PKI-587, phosphoinositide 3-kinase/mammalian target of rampamycin inhibitor); GSK-690693 (AKT inhibitor); and KW-2478 (heat shock protein 90 inhibitor) were substrates , and direct ATPase stimulation was assessed. ABCG2 was also found to confer high levels of resistance to AT9283, GSK-690693 and gedatolisib, while ispinesib, AT7519 and KW-2478 were weaker substrates.
The HeLa derivative cell line, KB-3-1, and its colchicine-selected, P-gp-overexpressing subline, KB-8-5-11 were maintained in DMEM with 10% FCS and Pen/Strep with glutamine at 37 degree C in 5% CO2. For KB-8-5-11 cells, colchicine was added to the medium at a concentration of 100 ng/mL. HEK-293 cells transfected with empty vector (pcDNA) or vector containing human ABCB1 (MDR-19) or ABCG2 (R-5) have been described previously (Robey, Lin, Qiu, Chan & Bates, 2011) and were maintained in EMEM supplemented with 10% FCS, Pen/Strep and glutamine with 2 mg/ml G418 to select for the expression of the transporter. Cultures were confirmed to be free of mycoplasma infection using the MycoAlert Mycoplasma Detection Kit (Lonza, Walkersville, MD). For the screen, assay medium was identical to culture medium except for KB-8-5-11 where colchicine was excluded from the medium.
All cell lines were plated into 1536-well plates at 500 cells/well in 5 uL media. Compounds were then pinned in dose-response using a 1536-head pin tool (Kalypsis, San Diego, CA) and plates were incubated at 37 degree C in 5% CO2 for an additional 72 h. CellTiter-Glo reagent (Promega) was dispensed into the wells, incubated for 5 min and luminescence was read on a ViewLux instrument (Perkin-Elmer). Cytotoxic compounds were defined as those that yielded a curve class of -1.1, -1.2, -2.1, -2.2, -2.3, or -2.4, a maximum response of >50% and an AC50 of < 10 uM. Cherry-picked hits from screening analysis were tested with both the KB pair of cell lines, and the pcDNA (empty vector control) and MDR-19 (P-gp overexpressing) pair were tested, in the absence and presence of tariquidar.
% is scaled to controls: 0 for no effect and ±100 for the full control effect; potency is read from the fitted curve at half-maximal effect.

**Q.** Which “activity change, negative = cytotoxicity” value does the source give for CCCC(C)(COC(N)=O)COC(=O)NC1CC1 (stereo not given) here?
**A.** Its value is -7.22%.

**Q.** Which “outcome” value does the source give for C/C(O)=C(\C#N)C(=O)Nc1cc(Br)ccc1Br here?
**A.** Its value is “inactive”.

**Q.** For CN1[C@H]2CC[C@@H]1[C@@H](C(=O)O)[C@@H](OC(=O)c1ccccc1)C2, which Potency is on record?
**A.** The Potency was “inactive”.

**Q.** For CCN1C[C@]2(COC(=O)c3ccccc3N3C(=O)C[C@H](C)C3=O)CC[C@H](OC)[C@@]34[C@@H]5C[C@H]6[C@H](OC)[C@@H]5[C@](O)(C[C@@H]6OC)[C@](O)([C@@H](OC)[C@H]23)[C@@H]14, which “outcome” value is on record?
**A.** Its value is “inactive”.

**Q.** For COc1cc(C(=O)O[C@H]2[C@@H]3C=CO[C@@H](O[C@@H]4O[C@H](CO)[C@@H](O)[C@H](O)[C@H]4O)[C@@H]3[C@@]3(CO)O[C@@H]23)ccc1O, which “outcome” value is on record?
**A.** Its value is “inactive [at 17.3 µM]”.

**Q.** Which “activity change, negative = cytotoxicity” value does the source give for O=C(O)C(Cl)(Cl)Cl here?
**A.** Its value is 2.1%.

**Q.** Which “activity change, negative = cytotoxicity” value does the source give for O=C(N1CCOCC1)N1CCN(c2ccc(Cl)cc2)CC1 here?
**A.** Its value is -3.69%.

**Q.** Which “activity change, negative = cytotoxicity” value does the source give for CN1C(=O)N(c2ccc(C#N)c(C(F)(F)F)c2)C(=O)[C@]1(CO)c1ccccc1 here?
**A.** The value was -16.4%.

**Q.** For CCC1(c2ccccc2)C(=O)NC(=O)N(C(=O)c2ccccc2)C1=O (stereo not given), which “activity change, negative = cytotoxicity” value is on record?
**A.** The value was -14.3%.

**Q.** With COC(=O)C12C(=O)C(C)(O)C(=O)C1(C)C(C)=CC1C34CCC(OC3=O)C(C)(CO)C4CCC12C (stereo not given) as the molecule, how does the “outcome” value read?
**A.** The value was “inactive [at 17.3 µM]”.

**Q.** With C[C@H]1C(=O)O[C@H]2[C@H](O)[C@]34C5OC(=O)[C@]3(O[C@@H]3OC(=O)[C@H](O)C34[C@H](C(C)(C)C)[C@H]5O)C12O (stereo not given in full) as the molecule, how does the “outcome” value read?
**A.** The value was “inactive [at 17.3 µM]”.

**Q.** With COC1=CC(=O)O[C@@H](/C=C/c2ccccc2)C1 as the molecule, how does the “outcome” value read?
**A.** Its value is “inactive”.

**Q.** With Clc1ccc(Cl)cc1 as the molecule, how does the “activity change, negative = cytotoxicity” value read?
**A.** The value was -7.28%.

**Q.** With C/C(=C\c1csc(C)n1)[C@@H]1C[C@@H]2O[C@]2(C)CCC[C@H](C)[C@H](O)[C@@H](C)C(=O)C(C)(C)[C@@H](O)CC(=O)O1 as the molecule, how does the Potency read?
**A.** The Potency was 0.0366 µM (active).

**Q.** With CN1C(=O)c2ccccc2NC(=O)[C@]12O[C@@H]2c1ccccc1 as the molecule, how does the “activity change, negative = cytotoxicity” value read?
**A.** Its value is -7.58%.

**Q.** Which outcome does the source give for CCCCCCn1c(=O)c(C(=O)Nc2ccc(C(=O)OCCC)cc2)c(O)c2ccccc21 here?
**A.** The outcome was “inactive [at 9.29 µM]”.

**Q.** With O=C(O)c1ccnc2cc(C(OCCN3CCCCC3)c3ccccc3Cl)[nH]c12 (stereo not given) as the molecule, how does the “outcome” value read?
**A.** Its value is “inactive”.

**Q.** For CN1CCC[C@@H]1Cc1c[nH]c2ccc(Nc3ncccc3[N+](=O)[O-])cc12, which “activity change, negative = cytotoxicity” value is on record?
**A.** The value was -13%.

**Q.** With CCN1C[C@]2(OC(=O)c3ccccc3NC(C)=O)CC[C@H](OC)[C@@]34[C@@H]2C[C@@H]([C@@H]13)[C@@]1(O)C[C@H](OC)[C@H]2C[C@@H]4[C@]1(O)[C@H]2OC as the molecule, how does the “activity change, negative = cytotoxicity” value read?
**A.** Its value is 5.02%.

**Q.** Which “activity change, negative = cytotoxicity” value does the source give for C[C@]12C=CC(=O)C=C1CC[C@@H]1[C@@H]2CC[C@]2(C)OC(=O)CC[C@@H]12 here?
**A.** The value was -22%.

**Q.** Which “activity change, negative = cytotoxicity” value does the source give for OC[C@@H](O)[C@H]1O[C@@H]2O[C@H](C(Cl)(Cl)Cl)O[C@@H]2[C@H]1O here?
**A.** The value was 10.5%.

**Q.** With OCCCCC#Cc1cncc(OC[C@@H]2CCN2)c1 as the molecule, how does the “activity change, negative = cytotoxicity” value read?
**A.** The value was 1.45%.

**Q.** With CN[C@H]1C[C@@H](N)[C@H](O)[C@@H](O[C@@H]2O[C@H](CO)[C@H](O)[C@@H]3OC4(O[C@H]23)O[C@H](C(N)CO)[C@H](O)[C@H](O)[C@H]4O)[C@@H]1O (stereo not given in full) as the molecule, how does the Potency read?
**A.** Its Potency is “inactive”.

**Q.** With C=CC(C)(O)CC/C=C(\C)C(=O)O[C@H]1[C@H](O)[C@@H](CO)O[C@@H](OC(=O)[C@]23CCC(C)(C)CC2C2=CCC4[C@@]5(C)CC[C@H](O[C@@H]6O[C@H](CO[C@@H]7OC[C@H](O)[C@H](O)[C@H]7O[C@@H]7OC[C@@H](O)[C@H](O)[C@H]7O)[C@@H](O)[C@H](O)[C@H]6O)C(C)(C)C5CC[C@@]4(C)[C@]2(C)CC3)[C@@H]1OC1OC(C)C(O[C@@H]2OC[C@@H](O)[C@H](O[C@@H]3OC[C@@H](O)[C@H](O)[C@H]3O)[C@H]2O)C(O)C1O (stereo not given in full) as the molecule, how does the activity change, negative = cytotoxicity read?
**A.** Its activity change, negative = cytotoxicity is 3.69% [at 9.29 µM].

**Q.** With S=C(S)N1CCNCC1 as the molecule, how does the “activity change, negative = cytotoxicity” value read?
**A.** Its value is -0.146%.

**Q.** For CN1CCCC1CCOC(c1cc2nccc(C(=O)O)c2[nH]1)c1ccccc1Cl (stereo not given), which “outcome” value is on record?
**A.** The value was “inactive”.

**Q.** For CC(=O)O[C@H]1C[C@H](O[C@H]2[C@@H](O)C[C@H](O[C@H]3[C@@H](O)C[C@H](O[C@H]4CC[C@@]5(C)[C@H](CC[C@@H]6[C@@H]5C[C@@H](O)[C@]5(C)[C@@H](C7=CC(=O)OC7)CC[C@]65O)C4)O[C@@H]3C)O[C@@H]2C)O[C@H](C)[C@H]1O[C@@H]1O[C@H](CO)[C@@H](O)[C@H](O)[C@H]1O, which Potency is on record?
**A.** The Potency was 0.206 µM (active).

**Q.** With O=c1ccc2cc(O[C@@H]3O[C@H](CO)[C@@H](O)[C@H](O)[C@H]3O)c(O)cc2o1 as the molecule, how does the “activity change, negative = cytotoxicity” value read?
**A.** The value was -2.11% [at 17.3 µM].

**Q.** With Clc1ccc(C2(Cn3cncn3)OCCO2)c(Cl)c1 as the molecule, how does the “activity change, negative = cytotoxicity” value read?
**A.** Its value is -1.18%.

**Q.** With CCC(C)(S(=O)(=O)CC)S(=O)(=O)CC as the molecule, how does the “activity change, negative = cytotoxicity” value read?
**A.** Its value is -11.5%.

**Q.** With O=C1C[C@@H]2OCC=C3CN4CC[C@]56c7ccccc7N1[C@H]5[C@H]2[C@H]3C[C@H]46 (tested in a mixture with another compound) as the molecule, how does the Potency read?
**A.** The Potency was “inactive”.

**Q.** Which “activity change, negative = cytotoxicity” value does the source give for Cc1cccc(C(C)c2cnc[nH]2)c1C (stereo not given) here?
**A.** Its value is 9.02%.

**Q.** For C=C[C@H]1[C@H](O[C@@H]2O[C@H](CO)[C@@H](O)[C@H](O)[C@H]2O)OC=C2C(=O)OCC[C@H]21, which “outcome” value is on record?
**A.** The value was “inactive”.

**Q.** For O=CC=O, which “activity change, negative = cytotoxicity” value is on record?
**A.** The value was 2.32%.

**Q.** For CCCCCl, which “activity change, negative = cytotoxicity” value is on record?
**A.** Its value is -10.3%.

**Q.** Which “activity change, negative = cytotoxicity” value does the source give for NCC[C@H](O)C(=O)N[C@@H]1C[C@H](N)[C@@H](O[C@H]2O[C@H](CN)[C@@H](O)[C@H](O)[C@H]2N)[C@H](O[C@@H]2O[C@H](CO)[C@@H](O)[C@H]2O)[C@H]1O here?
**A.** Its value is 12.8% [at 17.3 µM].

**Q.** For CC1=CC2/C=C(\C)CCC(O)C3OC(C)(C)OC3CC(=O)OC23C(=O)NC(CC(C)C)C3C1C (stereo not given), which “activity change, negative = cytotoxicity” value is on record?
**A.** Its value is -2.51% [at 17.3 µM].

**Q.** Which “activity change, negative = cytotoxicity” value does the source give for CCC1(C)CC(=O)NC(=O)C1 here?
**A.** Its value is 12.3% [at 17.3 µM].

**Q.** With CCCC(=O)OC(C(Cl)(Cl)Cl)P(=O)(OC)OC (stereo not given) as the molecule, how does the “activity change, negative = cytotoxicity” value read?
**A.** The value was -22.4%.

**Q.** For C[C@H]1CCC[C@H](O)CCCCCc2cc(O)cc(O)c2C(=O)O1, which Potency is on record?
**A.** The Potency was 14.6 µM (active).
